Measured values: publication PMC11062922 (Nature Chemical Biology, 2023)
Where two headings read alike, the source gives them in different places.

Legend:
Parameters in all cases: species or system human, MV4-11 + K-562 + COLO205 + SK-N-BE2 + OVCAR-8
AXL = conditions: read-out: apparent Kd, n = 1
LYN = conditions: read-out: apparent Kd, n = 1
ULK1 = conditions: read-out: apparent Kd, n = 1
CSK = conditions: read-out: apparent Kd, n = 1
EPHA1 = conditions: read-out: apparent Kd, n = 1
EPHB3 = conditions: read-out: apparent Kd, n = 1
MTOR = conditions: read-out: apparent Kd, n = 1
PIK3CG = conditions: read-out: apparent Kd, n = 1
RIPK2 = conditions: read-out: apparent Kd, n = 1
PRKG1 = conditions: read-out: apparent Kd, n = 1
TGFBR2 = conditions: read-out: apparent Kd, n = 1
ROCK1 = conditions: read-out: apparent Kd, n = 1
CDK2 = conditions: read-out: apparent Kd; compound concentrations: 100 nM and 1000 nM (sheet 'Samples'), CATDS: 7.0892729990410901E-3; n = 1
PDGFRB = conditions: read-out: apparent Kd; compound concentrations: 100 nM and 1000 nM (sheet 'Samples'), CATDS: 6.5181238774795402E-3; n = 1
JAK2 = conditions: read-out: apparent Kd; compound concentrations:100 nM and 1000 nM (sheet 'Samples'); n = 1
CDC42BPA = conditions: read-out: apparent Kd; compound concentrations: 100 nM and 1000 nM (sheet 'Samples'), CATDS: 1.08451954536147E-2; n = 1
CDC42BPB = conditions: read-out: apparent Kd; compound concentrations: 100 nM and 1000 nM (sheet 'Samples'), CATDS: 1.55962433330884E-2; n = 1
CDC42BPG = conditions: read-out: apparent Kd; compound concentrations: 100 nM and 1000 nM (sheet 'Samples'), CATDS: 2.2022337119778398E-2; n = 1
[1] = compound concentrations:100 nM and 1000 nM (sheet 'Samples')

**Q.** Which results are given for `CNC(=O)c1ccccc1Nc1nc(Nc2ccc(N3CCOCC3)cc2)ncc1Cl.Cl` [GSK1576028A]?
**A.** potency estimated from few doses (AXL; [1]): 0.732 µM; potency estimated from few doses (LYN; [1]): 1.01 µM; potency estimated from few doses (ULK1; [1]): 1.42 µM

**Q.** With `CN1C[C@@H]2Cn3c(c(C4=C(c5cn(C)c6ccccc56)C(=O)NC4=O)c4ccccc43)C[C@H]2C1.Cl` [RO0320234-001] as the compound, how does the potency estimated from few doses (AXL; [1]) read?
**A.** The potency estimated from few doses was 1.34 µM.

**Q.** What about the potency estimated from few doses (CSK; [1]) of the same compound?
**A.** Its potency estimated from few doses is 0.552 µM.

**Q.** What about the potency estimated from few doses (EPHA1; [1]) of the same compound?
**A.** The potency estimated from few doses was 0.368 µM.

**Q.** What about the potency estimated from few doses (EPHB3; [1]) of the same compound?
**A.** The potency estimated from few doses was 1.03 µM.

**Q.** And the potency estimated from few doses (LYN; [1])?
**A.** Its potency estimated from few doses is 0.158 µM.

**Q.** What about the potency estimated from few doses (MTOR; [1]) of the same compound?
**A.** The potency estimated from few doses was 0.186 µM.

**Q.** What about the potency estimated from few doses (PIK3CG; [1]) of the same compound?
**A.** The potency estimated from few doses was 1.4 µM.

**Q.** What about the potency estimated from few doses (RIPK2; [1]) of the same compound?
**A.** Its potency estimated from few doses is 0.407 µM.

**Q.** And the potency estimated from few doses (ULK1; [1])?
**A.** The potency estimated from few doses was 0.768 µM.

**Q.** Which results are given for `CCOC(=O)N1CCC(n2cnc(-c3ccc(F)cc3)c2-c2ccnc(N)n2)CC1` [SB-219952]?
**A.** potency estimated from few doses (AXL; compound concentrations: 100 nM and 1000 nM (sheet 'Samples'), CATDS: 1.0061198930866599E-2): 0.853 µM; potency estimated from few doses (CSK; compound concentrations: 100 nM and 1000 nM (sheet 'Samples'), CATDS: 1.06273677269496E-2): 0.745 µM; potency estimated from few doses (EPHA1; compound concentrations: 100 nM and 1000 nM (sheet 'Samples'), CATDS: 1.16401500305403E-2): 0.603 µM; potency estimated from few doses (EPHB3; compound concentrations: 100 nM and 1000 nM (sheet 'Samples'), CATDS: 9.5797280308489805E-3): 0.971 µM; potency estimated from few doses (RIPK2; compound concentrations: 100 nM and 1000 nM (sheet 'Samples'), CATDS: 1.44232329790909E-2): 0.387 µM; potency estimated from few doses (ULK1; compound concentrations: 100 nM and 1000 nM (sheet 'Samples'), CATDS: 8.7591953148760202E-3): 1.26 µM

**Q.** Which potency estimated from few doses (PRKG1; [1]) does the source give for `CCn1c(-c2nonc2N)nc2c(C#CC(C)(C)O)nc(OCCN)cc21.CCn1c(-c2nonc2N)nc2c(C#CC(C)(C)O)nc(OCCN)cc21.Cl.Cl` [GSK902056A] here?
**A.** The potency estimated from few doses was 1.23 µM.

**Q.** For `Cc1cccc(-c2nc(Nc3ccncc3)c3sccc3n2)n1` [GW869641X], which potency estimated from few doses (RIPK2; [1]) is on record?
**A.** Its potency estimated from few doses is 0.722 µM.

**Q.** What about the potency estimated from few doses (TGFBR2; [1]) of the same compound?
**A.** Its potency estimated from few doses is 0.363 µM.

**Q.** With `CC(C)N1CCC(n2cnc(-c3ccc(F)cc3)c2-c2ccnc(N)n2)CC1` [SB-223132] as the compound, how does the potency estimated from few doses (CSK; [1]) read?
**A.** The potency estimated from few doses was 0.898 µM.

**Q.** What about the potency estimated from few doses (EPHB3; [1]) of the same compound?
**A.** The potency estimated from few doses was 1.41 µM.

**Q.** And the potency estimated from few doses (RIPK2; [1])?
**A.** The potency estimated from few doses was 0.559 µM.

**Q.** What does the source list for `Cl.Cl.NCC(C(=O)Nc1cc(Br)c(-c2ccnc3[nH]ccc23)s1)c1ccccc1.NCC(C(=O)Nc1cc(Br)c(-c2ccnc3[nH]ccc23)s1)c1ccccc1` (stereo not shown) [GSK1269851A]?
**A.** potency estimated from few doses (AXL; [1]): 1.61 µM; potency estimated from few doses (CSK; [1]): 0.674 µM; potency estimated from few doses (EPHA1; [1]): 0.516 µM; potency estimated from few doses (EPHB3; [1]): 1.18 µM; potency estimated from few doses (LYN; [1]): 0.586 µM; potency estimated from few doses (ROCK1; [1]): 0.894 µM; potency estimated from few doses (ULK1; [1]): 0.705 µM

**Q.** For `COc1ccc(Nc2ncc(C#N)c(Nc3ccccc3C(N)=O)n2)cc1N1CCN(C)CC1.Cl` [GSK1558669A], which potency estimated from few doses (CDK2) is on record?
**A.** The potency estimated from few doses was 0.671 µM.

**Q.** And the potency estimated from few doses (LYN; compound concentrations: 100 nM and 1000 nM (sheet 'Samples'), CATDS: 6.9772111779179699E-3)?
**A.** The potency estimated from few doses was 0.724 µM.

**Q.** What about the potency estimated from few doses (PDGFRB) of the same compound?
**A.** Its potency estimated from few doses is 1.03 µM.

**Q.** What about the potency estimated from few doses (ULK1; compound concentrations: 100 nM and 1000 nM (sheet 'Samples'), CATDS: 1.40188360119969E-2) of the same compound?
**A.** Its potency estimated from few doses is 0.0778 µM.

**Q.** With `O=C1N=C(NCCc2ccc(Cl)cc2)S/C1=C\c1ccc2ncccc2c1` [RO4498479-000] as the compound, how does the potency estimated from few doses (AXL; compound concentrations: 100 nM and 1000 nM (sheet 'Samples'), CATDS: 1.04698651204191E-2) read?
**A.** Its potency estimated from few doses is 0.5 µM.

**Q.** And the potency estimated from few doses (CSK; compound concentrations: 100 nM and 1000 nM (sheet 'Samples'), CATDS: 1.24616497834408E-2)?
**A.** Its potency estimated from few doses is 0.349 µM.

**Q.** And the potency estimated from few doses (EPHA1; compound concentrations: 100 nM and 1000 nM (sheet 'Samples'), CATDS: 1.45728088711572E-2)?
**A.** The potency estimated from few doses was 0.262 µM.

**Q.** What about the potency estimated from few doses (EPHB3; compound concentrations: 100 nM and 1000 nM (sheet 'Samples'), CATDS: 7.7760925850710602E-3) of the same compound?
**A.** Its potency estimated from few doses is 1.11 µM.

**Q.** What about the potency estimated from few doses (LYN; compound concentrations: 100 nM and 1000 nM (sheet 'Samples'), CATDS: 9.5944426584782493E-3) of the same compound?
**A.** Its potency estimated from few doses is 0.613 µM.

**Q.** What about the potency estimated from few doses (PIK3CG; compound concentrations: 100 nM and 1000 nM (sheet 'Samples'), CATDS: 8.5012457956318496E-3) of the same compound?
**A.** Its potency estimated from few doses is 0.843 µM.

**Q.** What about the potency estimated from few doses (RIPK2; compound concentrations: 100 nM and 1000 nM (sheet 'Samples'), CATDS: 1.0901360132345101E-2) of the same compound?
**A.** Its potency estimated from few doses is 0.458 µM.

**Q.** What about the potency estimated from few doses (ULK1; compound concentrations: 100 nM and 1000 nM (sheet 'Samples'), CATDS: 1.00048929217101E-2) of the same compound?
**A.** The potency estimated from few doses was 0.555 µM.

**Q.** `CONC1=NC(=O)/C(=C/c2ccc3ncccc3c2)S1` [RO4613269-000] was tested. Which potency estimated from few doses (PIK3CG; compound concentrations: 100 nM and 1000 nM (sheet 'Samples'), CATDS: 0.172527207279461) did it give?
**A.** The potency estimated from few doses was 0.606 µM.

**Q.** With `Cc1ccc2c(-c3ccncc3)c(-c3ccc(F)cc3)nn2c1.Cl` [GW461484A] as the compound, how does the potency estimated from few doses (CSK; [1]) read?
**A.** The potency estimated from few doses was 0.893 µM.

**Q.** And the potency estimated from few doses (EPHA1; [1])?
**A.** Its potency estimated from few doses is 0.643 µM.

**Q.** What about the potency estimated from few doses (EPHB3; [1]) of the same compound?
**A.** The potency estimated from few doses was 1.96 µM.

**Q.** What about the potency estimated from few doses (LYN; [1]) of the same compound?
**A.** Its potency estimated from few doses is 1.01 µM.

**Q.** And the potency estimated from few doses (MTOR; [1])?
**A.** The potency estimated from few doses was 0.571 µM.

**Q.** Which potency estimated from few doses (PIK3CG; compound concentrations: 100 nM and 1000 nM (sheet 'Samples'), CATDS: 0.208226533332634) does the source give for `O=C1NC(=O)/C(=C/c2ccc3ncccc3c2)S1` [RO4603632-000] here?
**A.** Its potency estimated from few doses is 0.948 µM.

**Q.** Which results are given for `Cl.NCc1ccc(-c2nc(-c3ccc(Cl)c(O)c3)c(-c3ccncc3)[nH]2)cc1` [SB-476429-A]?
**A.** potency estimated from few doses (JAK2): 0.347 µM; potency estimated from few doses (RIPK2; [1]): 0.0227 µM; potency estimated from few doses (TGFBR2; [1]): 1.2 µM

**Q.** Which results are given for `CN(c1ccc(NC(=O)Nc2cccc(Cl)c2)cc1)c1ccnc(N)n1.Cl` [GW830707A]?
**A.** potency estimated from few doses (CDC42BPA): 1.27 µM; potency estimated from few doses (CDC42BPB): 0.126 µM; potency estimated from few doses (CDC42BPG): 0.0409 µM; potency estimated from few doses (MTOR; compound concentrations: 100 nM and 1000 nM (sheet 'Samples'), CATDS: 2.8595787466671799E-2): 0.0226 µM; potency estimated from few doses (PRKG1; compound concentrations: 100 nM and 1000 nM (sheet 'Samples'), CATDS: 9.7555331639362503E-2): 0.00328 µM; potency estimated from few doses (ROCK1; compound concentrations: 100 nM and 1000 nM (sheet 'Samples'), CATDS: 3.6596827517009503E-2): 0.0142 µM

**Q.** What does the source list for `Cc1ccc(Nc2ccnc(Nc3ccc4c(c3)CS(=O)(=O)C4)n2)cc1O.Cl` [GW579362A]?
**A.** potency estimated from few doses (RIPK2; compound concentrations: 100 nM and 1000 nM (sheet 'Samples'), CATDS: 5.8804795040806997E-2): 0.261 µM; potency estimated from few doses (TGFBR2; compound concentrations: 100 nM and 1000 nM (sheet 'Samples'), CATDS: 0.33092190258733201): 0.0132 µM
